Assay results as given in the supplement of paper PMC9135407.
Several values for one entry are separate records, joined by “and”; a condition that tells them apart may be missing. Equal entries are not always repeated. Structures can show the parent of a compound that is named as a salt. Hit rate of the full screen: of about 5,800 compounds, about 620 (11%) showed activity. Shown is part of a subset that was picked to be rich in actives. Unmarked numbers belong to inactive results.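 Rule for the calls: active = score above a cut-off or among the top three wells of a plate; in these data no inactive exceeds 0.85.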

System: primary human hepatic stellate cells (donor 1)
Test: scaled lipid accumulation score (0 = DMSO-like, 1 = nortriptyline-like); higher = stronger HSC inactivation (lipid re-accumulation), active = hit call of the paper
Conditions: 48 h
[1] = library stock concentration: 1 mM
[2] = library stock concentration: 10 mM
[3] = library stock concentration: 3.33 mM
[4] = library stock concentration: 2 mM
[5] = library stock concentration: 5.1 mM

Structure (SMILES): C=C1[C@H]2C[C@@]3([C@@H]1O)[C@@H](C[C@@H]2O)[C@]12[C@@H]4C[C@H]3[C@H]1N(CC)C[C@]4(C)CC[C@@H]2O [Napelline]
- scaled lipid accumulation score: ≤ 0

Structure (SMILES): NCCC(O)C(=O)NC1CC(N)C(OC2OC(CN)C(O)[C@H](O)[C@@H]2N)[C@H](OC2O[C@H](CO)[C@@H](O)[C@@H]2O)[C@@H]1O (stereo partly drawn) [Butirosin disulfate salt]
- scaled lipid accumulation score: 0.015

Structure (SMILES): COc1ccc(/C=C\c2cc(OC)cc(OC)c2)cc1 [cis-trismethoxy Resveratrol]
- scaled lipid accumulation score [1]: 0.097

Structure (SMILES): N[C@]1(C(=O)O)CC[C@H](C(=O)O)C1
- scaled lipid accumulation score [2]: 0.035

Structure (SMILES): C[C@H]1O[C@@H](O[C@@H]2C[C@H](O)[C@]3(CO)[C@H]4[C@H](O)C[C@]5(C)[C@H](C6=CC(=O)OC6)CC[C@]5(O)[C@@H]4CC[C@]3(O)C2)[C@@H](O)[C@H](O)[C@H]1O.O.O.O.O.O.O.O.O [Ouabain]
- scaled lipid accumulation score [3]: 1.05 (active)
- scaled lipid accumulation score [2]: 1.06 (active)

Structure (SMILES): C[C@@H]1O[C@@H](O[C@H]2C[C@@H](O)[C@]3(CO)[C@H]4[C@H](O)C[C@]5(C)[C@@H](C6=CC(=O)OC6)CC[C@]5(O)[C@@H]4CC[C@]3(O)C2)[C@H](O)[C@H](O)[C@H]1O.O.O.O.O.O.O.O.O [Strophantine octahydrate]
- scaled lipid accumulation score: 1.02 (active)

Structure (SMILES): CCCCC/C=C\C/C=C\C/C=C\C/C=C\CCCC(=O)Nc1ccc2c(C)cc(=O)oc2c1 [AMC Arachidonoyl Amide]
- scaled lipid accumulation score [1]: 0.06

Structure (SMILES): C/C=C1\C[C@@H](C)[C@](O)(CO)C(=O)OCC2=CCN3CC[C@@H](OC1=O)[C@@H]23 [Retrorsine]
- scaled lipid accumulation score: ≤ 0

Structure (SMILES): COc1c(C[C@@H](C)OC(=O)Oc2ccc(O)cc2)c2c3c(C[C@@H](C)OC(=O)c4ccccc4)c(OC)c(=O)c4c(O)cc(OC)c(c5c(OC)cc(O)c(c1=O)c52)c43 [Calphostin C]
- scaled lipid accumulation score (library stock concentration: 600 uM): 0.094

Structure (SMILES): C=C[C@]12CN(C)[C@@H]3[C@H]4CO[C@H](C[C@H]41)[C@]1(C(=O)Nc4ccccc41)[C@@H]32 [Gelsemine]
- scaled lipid accumulation score: ≤ 0

Structure (SMILES): C=CCc1ccccc1OCC(O)CNC1(C)CCC(C(C)(C)NC(=O)CBr)CC1 (stereo not drawn) [Bromoacetyl alprenolol menthane]
- scaled lipid accumulation score [2]: ≤ 0

Structure (SMILES): CO[C@H]1CC[C@@H](O[C@H]2C[C@H]([C@]3(C)CC[C@]4(C[C@H](O)[C@@H](C)[C@@H]([C@@H](C)/C=C(\C)C(=O)[C@H](C)C[C@H](C)C(=O)O)O4)O3)O[C@]3(O[C@@H]([C@H]4O[C@@](O)(CO)[C@H](C)C[C@@H]4C)C[C@@H]3C)[C@@H]2C)O[C@@H]1C [Nanchangmycin]
- scaled lipid accumulation score [3]: 1.27 (active)
- scaled lipid accumulation score [2]: 0.663

Structure (SMILES): CO[C@@H]1C[C@@H](C[C@H]2CC[C@H](C)[C@H]([C@@H](C)C(=O)O)O2)O[C@]2(O[C@](C)([C@H]3CC[C@@](C)([C@@H]4O[C@@H]([C@H]5O[C@@](O)(CO)[C@H](C)C[C@@H]5C)C[C@@H]4C)O3)C[C@H]2C)[C@@H]1C [Nigericin]
- scaled lipid accumulation score (library stock concentration: 6.9 mM): 0.535

Structure (SMILES): NC(Cc1cc(O)c(O)cc1O)C(=O)O (racemic) [6-Hydroxy-DL-DOPA]
- scaled lipid accumulation score [2]: ≤ -0.07

Structure (SMILES): CC(=O)[C@H]1CC[C@H]2[C@@H]3CC[C@H]4C[C@H](O)CC[C@]4(C)[C@H]3CC[C@]12C [5alpha-Pregnan-3alpha-ol-20-one]
- scaled lipid accumulation score [2]: ≤ 0

Structure (SMILES): CC(=O)O[C@H]1C[C@H](O[C@H]2[C@@H](O)C[C@H](O[C@H]3[C@@H](O)C[C@H](O[C@H]4CC[C@@]5(C)[C@H](CC[C@@H]6[C@@H]5C[C@@H](O)[C@]5(C)[C@@H](C7=CC(=O)OC7)CC[C@]65O)C4)O[C@@H]3C)O[C@@H]2C)O[C@H](C)[C@H]1O[C@@H]1O[C@H](CO)[C@@H](O)[C@H](O)[C@H]1O [Lanatoside c]
- scaled lipid accumulation score [4]: 0.894 (active)
- scaled lipid accumulation score [2]: 0.892 (active)

Structure (SMILES): C[C@H]1CC[C@]2(NC1)O[C@H]1C[C@H]3[C@@H]4CC[C@H]5C[C@@H](O[C@@H]6O[C@H](CO)[C@H](O[C@@H]7O[C@H](CO)[C@@H](O)[C@H](O[C@@H]8OC[C@@H](O)[C@H](O)[C@H]8O)[C@H]7O[C@@H]7O[C@H](CO)[C@@H](O)[C@H](O)[C@H]7O)[C@H](O)[C@H]6O)CC[C@]5(C)[C@H]4CC[C@]3(C)[C@H]1[C@@H]2C [Tomatine]
- scaled lipid accumulation score: 0.319

Structure (SMILES): C[C@]12CC[C@H](O)C[C@H]1CC[C@@H]1[C@@H]2C[C@@H](O)[C@]2(C)[C@@H](C3=CC(=O)OC3)CC[C@]12O [Digoxigenin]
- scaled lipid accumulation score: 0.991 (active)

Structure (SMILES): C[C@@H]1O[C@@H](O[C@H]2CC[C@]3(C=O)[C@H]4CC[C@]5(C)[C@@H](C6=CC(=O)OC6)CC[C@]5(O)[C@@H]4CC[C@]3(O)C2)[C@H](O)[C@H](O)[C@H]1O [Convallatoxin]
- scaled lipid accumulation score [2]: 0.656

Structure (SMILES): C[C@]12CC[C@H](O)C[C@H]1CC[C@@H]1[C@@H]2CC[C@]2(C)[C@@H](C3=CC(=O)OC3)CC[C@]12O [Digitoxigenin]
- scaled lipid accumulation score: 0.936 (active)

Structure (SMILES): C[C@]12CC[C@H](O)C[C@@H]1CC[C@@H]1[C@@H]2CC[C@]2(C)C(=O)CC[C@@H]12 [Epiandrosterone]
- scaled lipid accumulation score: 0.082
- scaled lipid accumulation score [3]: ≤ 0
- scaled lipid accumulation score [2]: ≤ 0

Structure (SMILES): CO[C@H]1[C@H](O)[C@@H](O[C@H]2CC[C@]3(C=O)C4CC[C@]5(C)[C@@H](C6=CC(=O)OC6)CC[C@]5(O)C4CC[C@@H]3C2)O[C@@H](C)[C@@H]1O (stereo partly drawn) [Peruvoside]
- scaled lipid accumulation score [2]: 0.873 (active)

Structure (SMILES): C[C@]12CC[C@@H](O)C[C@@H]1CC[C@@H]1[C@@H]2CC[C@]2(C)C(=O)CC[C@@H]12 [Androsterone]
- scaled lipid accumulation score: 0.083

Structure (SMILES): CC(=O)O[C@H]1C[C@H](O[C@H]2[C@@H](O)C[C@H](O[C@H]3[C@@H](O)C[C@H](O[C@H]4CC[C@@]5(C)[C@H](CC[C@@H]6[C@@H]5C[C@@H](O)[C@]5(C)[C@@H](C7=CC(=O)OC7)CC[C@]65O)C4)O[C@@H]3C)O[C@@H]2C)O[C@H](C)[C@H]1O[C@@H]1O[C@H](CO)[C@@H](O)[C@H](O)[C@H]1O [Lanatoside C]
- scaled lipid accumulation score: 1.08 (active)

Structure (SMILES): C[C@]12CC[C@@H](O)C[C@H]1CC[C@@H]1[C@@H]2CC[C@]2(C)C(=O)CC[C@@H]12 [3-alpha-Hydroxy-5-beta-androstan-17-one]
- scaled lipid accumulation score: ≤ 0

Structure (SMILES): CCCCCCCC/C=C\CCCCCCCC(=O)OC[C@@H](COP(O)(O)=S)OC
- scaled lipid accumulation score [1]: 0.084

Structure (SMILES): NC(=NN=Cc1ccc(-c2cccc([N+](=O)[O-])c2)o1)N[N+](=O)[O-] [ERK Inhibitor III]
- scaled lipid accumulation score [3]: ≤ 0

Structure (SMILES): Cn1c2c(c3ccccc31)CCNCC2
- scaled lipid accumulation score [2]: 0.326

Structure (SMILES): COc1cccc(C2(O)CCCCC2CN(C)C)c1 (stereo not drawn) [Tramadol hydrochloride]
- scaled lipid accumulation score (library stock concentration: 6.7 mM): ≤ 0

Structure (SMILES): COc1cccc(C2(O)CCCCC2CN(C)C)c1 (stereo not drawn) [Tramadol]
- scaled lipid accumulation score [2]: 0.009

Structure (SMILES): COc1cccc(C2(O)CCCCC2CN(C)C)c1 (stereo not drawn) [Tramadol HCl]
- scaled lipid accumulation score (library stock concentration: 7.6 mM): ≤ 0

Structure (SMILES): COc1ccc(CCN)cc1OC [Homoveratrylamine]
- scaled lipid accumulation score [2]: 0.046

Structure (SMILES): C=CCN1C[C@H](C(=O)N(CCCN(C)C)C(=O)NCC)C[C@@H]2c3cccc4[nH]cc(c34)C[C@H]21 [Cabergoline]
- scaled lipid accumulation score (library stock concentration: 4.4 mM): 0.368

Structure (SMILES): CCN1C[C@]2(COC)CC[C@H](O)[C@@]34C5C[C@@H]6[C@@H](OC)C[C@](O)(C(CC23)C14)C5[C@H]6OC(C)=O (stereo partly drawn) [Condelphine]
- scaled lipid accumulation score: ≤ 0

Structure (SMILES): COc1cc2c(c(OC)c1OC)-c1ccc(O)c(=O)cc1[C@@H](N)CC2 [Trimethylcolchicinic acid]
- scaled lipid accumulation score: 0.074

Structure (SMILES): O=C(NC(COc1ccc2[nH]c(=O)[nH]c2c1)c1ccccc1)c1cccn(Cc2ccc(F)c(F)c2)c1=O (stereo not drawn)
- scaled lipid accumulation score (library stock concentration: 80 uM): ≤ 0
- scaled lipid accumulation score (library stock concentration: 400 uM): ≤ 0
- scaled lipid accumulation score [4]: ≤ 0
- scaled lipid accumulation score [2]: ≤ 0

Structure (SMILES): COc1cc([C@@H]2c3cc4c(cc3[C@H](O)[C@H]3COC(=O)[C@H]23)OCO4)cc(OC)c1OC [Podophyllotoxin]
- scaled lipid accumulation score: ≤ 0
- scaled lipid accumulation score [2]: 0.288

Structure (SMILES): COc1cc([C@@H]2c3cc4c(cc3[C@H](O)[C@H]3COC(=O)[C@H]23)OCO4)cc(OC)c1OC [Podofilox]
- scaled lipid accumulation score (library stock concentration: 4.8 mM): 0.201
- scaled lipid accumulation score [2]: 0.419

Structure (SMILES): C/C=C(\C)C(=O)N[C@@H](c1ccccc1)[C@@H](O)C(=O)O[C@H]1C[C@@]2(O)[C@@H](OC(=O)c3ccccc3)[C@@H]3[C@]4(OC(C)=O)CO[C@@H]4C[C@H](O)[C@@]3(C)C(=O)[C@H](OC(C)=O)C(=C1C)C2(C)C [Cephalomannine]
- scaled lipid accumulation score [3]: ≤ 0
- scaled lipid accumulation score [2]: ≤ 0

Structure (SMILES): O=C(CCCN1CCC2(CC1)C(=O)N(Cc1cccc(F)c1)CN2c1ccccc1)c1ccc(F)cc1.O=C(O)/C=C\C(=O)O [3'-Fluorobenzylspiperone maleate]
- scaled lipid accumulation score [2]: 0.967 (active)

Structure (SMILES): O=C(NCCN1CCC2(CC1)C(=O)NCN2c1ccccc1)c1ccc2ccccc2c1
- scaled lipid accumulation score [1]: ≤ 0

Structure (SMILES): O=C(CCCN1CCC2(CC1)C(=O)NCN2c1ccccc1)c1ccc(F)cc1 [Spiperone] [listing 1 of 2 here]
- scaled lipid accumulation score [5]: 0.939 (active)

Structure (SMILES): O=C(CCCN1CCC2(CC1)C(=O)NCN2c1ccccc1)c1ccc(F)cc1 [Spiperone] [listing 2 of 2 here]
- scaled lipid accumulation score: 0.119
- scaled lipid accumulation score [5]: 0.399
- scaled lipid accumulation score [2]: ≤ 0

Structure (SMILES): O=C(CCCN1CCC2(CC1)C(=O)NCN2c1ccccc1)c1ccc(F)cc1 [Spiperone hydrochloride]
- scaled lipid accumulation score [2]: 0.74 and 0.784

Structure (SMILES): CC(N)c1cccc(Cl)c1Cl (stereo not drawn)
- scaled lipid accumulation score [2]: 0.208
